Data published in PMC7862700, “An all-to-all approach to the identification of sequence-specific readers for epigenetic DNA modifications on cytosine”.

Experiments:
Assay in all cases: DAPPL (digital affinity profiling via proximity ligation, sequencing); 10 mM Tris-HCl pH 7.5, 50 mM NaCl, 1 mM DTT, 4% glycerol, room temperature, 30 min; GST-TFs on glutathione beads, 16-mer random dsDNA library, 0.1% formaldehyde crosslink after washing; high values mean tight binding
Conditions in all cases: protein: recombinant; tags: N-terminal GST; dsDNA, one strand shown
ERF = target: T1, ERF (Homo sapiens, UniProt P50548 1-548)
T1 sequence: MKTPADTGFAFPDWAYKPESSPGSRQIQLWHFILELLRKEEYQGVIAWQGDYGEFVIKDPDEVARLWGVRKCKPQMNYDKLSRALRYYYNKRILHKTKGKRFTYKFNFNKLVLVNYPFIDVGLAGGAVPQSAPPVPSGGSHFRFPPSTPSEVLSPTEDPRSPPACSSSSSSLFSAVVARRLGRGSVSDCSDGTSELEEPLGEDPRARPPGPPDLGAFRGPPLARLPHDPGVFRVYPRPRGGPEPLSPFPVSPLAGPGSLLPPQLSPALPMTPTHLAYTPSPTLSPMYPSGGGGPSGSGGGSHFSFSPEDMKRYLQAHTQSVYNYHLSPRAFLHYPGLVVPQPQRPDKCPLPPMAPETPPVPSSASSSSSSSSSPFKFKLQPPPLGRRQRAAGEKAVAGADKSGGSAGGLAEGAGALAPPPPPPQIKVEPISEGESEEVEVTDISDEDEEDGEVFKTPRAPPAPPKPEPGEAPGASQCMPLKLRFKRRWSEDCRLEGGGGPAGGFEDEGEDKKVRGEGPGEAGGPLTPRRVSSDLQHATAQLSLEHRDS
Summary of the method: (§1)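 Binding signal is each hexamer's read frequency for a factor divided by its frequency in the tag-only sample. The factors were GST-fused human transcription factors from yeast, captured on glutathione beads, DNA-barcoded and pooled with that sample. Pools were incubated with 200 nmole of a random double-stranded 16-mer DNA library in Tris/NaCl/DTT/glycerol buffer at room temperature for 30 min, then washed, crosslinked with 0.1% formaldehyde, proximity-ligated with BsaI/T4 ligase (1 h, 37 °C), PCR-amplified and sequenced on an Illumina NextSeq500.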

ETV3L = target: T2, ETV3L (Homo sapiens, UniProt Q6ZN32 1-361)
T2 sequence: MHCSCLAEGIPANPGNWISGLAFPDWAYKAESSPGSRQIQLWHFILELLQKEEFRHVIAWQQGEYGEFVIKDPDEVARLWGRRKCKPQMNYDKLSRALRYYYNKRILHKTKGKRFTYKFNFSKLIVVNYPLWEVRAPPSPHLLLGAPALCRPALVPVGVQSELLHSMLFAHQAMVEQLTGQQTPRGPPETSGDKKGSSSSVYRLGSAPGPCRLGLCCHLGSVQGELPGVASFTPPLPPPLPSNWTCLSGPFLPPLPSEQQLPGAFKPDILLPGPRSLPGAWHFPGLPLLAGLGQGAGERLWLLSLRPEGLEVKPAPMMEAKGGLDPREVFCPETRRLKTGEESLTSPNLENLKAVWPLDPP
Summary of the method: as §1

ETS2 = target: T3, ETS2 (Homo sapiens, UniProt P15036 1-469)
T3 sequence: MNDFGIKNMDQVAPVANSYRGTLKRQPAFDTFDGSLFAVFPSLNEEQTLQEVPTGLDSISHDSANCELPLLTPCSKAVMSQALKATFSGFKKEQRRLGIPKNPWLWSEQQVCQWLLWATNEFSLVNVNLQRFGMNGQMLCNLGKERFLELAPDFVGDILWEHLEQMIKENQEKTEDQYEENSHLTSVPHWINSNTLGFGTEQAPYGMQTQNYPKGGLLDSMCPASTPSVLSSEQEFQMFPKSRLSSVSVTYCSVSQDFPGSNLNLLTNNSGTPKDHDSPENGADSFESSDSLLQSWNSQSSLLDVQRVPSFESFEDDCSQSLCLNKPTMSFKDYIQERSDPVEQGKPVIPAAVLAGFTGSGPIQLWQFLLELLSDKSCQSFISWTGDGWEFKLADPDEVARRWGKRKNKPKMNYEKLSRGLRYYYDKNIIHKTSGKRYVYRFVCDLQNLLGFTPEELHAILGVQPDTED
Summary of the method: as §1

SPDEF = target: T4, SPDEF (Homo sapiens, UniProt O95238 1-335)
T4 sequence: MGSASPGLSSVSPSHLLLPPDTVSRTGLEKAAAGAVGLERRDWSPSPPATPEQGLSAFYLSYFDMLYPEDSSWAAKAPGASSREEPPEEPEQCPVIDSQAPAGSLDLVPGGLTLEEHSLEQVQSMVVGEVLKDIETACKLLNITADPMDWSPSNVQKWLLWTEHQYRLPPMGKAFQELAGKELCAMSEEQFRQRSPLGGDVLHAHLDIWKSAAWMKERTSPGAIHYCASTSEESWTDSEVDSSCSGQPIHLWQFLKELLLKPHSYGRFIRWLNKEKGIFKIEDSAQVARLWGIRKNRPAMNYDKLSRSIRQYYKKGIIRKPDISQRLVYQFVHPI
Summary of the method: as §1

ETV7 = target: T5, ETV7 (Homo sapiens, UniProt Q9Y603 1-341)
T5 sequence: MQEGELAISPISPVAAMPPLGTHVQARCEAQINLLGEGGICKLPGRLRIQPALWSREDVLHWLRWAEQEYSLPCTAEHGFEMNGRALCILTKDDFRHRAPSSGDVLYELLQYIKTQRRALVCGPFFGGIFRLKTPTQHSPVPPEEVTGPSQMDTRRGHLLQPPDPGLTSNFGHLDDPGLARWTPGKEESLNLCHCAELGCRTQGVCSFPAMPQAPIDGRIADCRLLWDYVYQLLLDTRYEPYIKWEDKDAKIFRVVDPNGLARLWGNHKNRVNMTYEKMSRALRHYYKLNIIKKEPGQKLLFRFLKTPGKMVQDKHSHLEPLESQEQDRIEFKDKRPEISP
Summary of the method: as §1

ELF5 = target: T6, ELF5 (Homo sapiens, UniProt Q9UKW6-2 1-255)
T6 sequence: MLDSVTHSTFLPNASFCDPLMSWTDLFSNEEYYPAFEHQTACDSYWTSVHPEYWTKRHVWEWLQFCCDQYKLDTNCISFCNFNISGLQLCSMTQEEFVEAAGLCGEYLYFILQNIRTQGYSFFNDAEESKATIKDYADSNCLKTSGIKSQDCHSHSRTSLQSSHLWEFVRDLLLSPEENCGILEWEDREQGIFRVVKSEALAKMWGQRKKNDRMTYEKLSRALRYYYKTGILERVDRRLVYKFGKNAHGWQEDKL
Summary of the method: as §1

ETV3 = target: T7, ETV3 (Homo sapiens, UniProt P41162-2 1-143)
T7 sequence: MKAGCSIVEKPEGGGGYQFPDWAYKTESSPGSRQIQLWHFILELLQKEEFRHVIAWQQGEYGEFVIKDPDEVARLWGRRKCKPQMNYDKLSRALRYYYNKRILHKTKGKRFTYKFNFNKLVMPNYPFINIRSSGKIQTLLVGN
Summary of the method: as §1

ETV6 = ETV6 (Homo sapiens, UniProt P41212 1-452)
ETV6, sequence (P41212 whole entry): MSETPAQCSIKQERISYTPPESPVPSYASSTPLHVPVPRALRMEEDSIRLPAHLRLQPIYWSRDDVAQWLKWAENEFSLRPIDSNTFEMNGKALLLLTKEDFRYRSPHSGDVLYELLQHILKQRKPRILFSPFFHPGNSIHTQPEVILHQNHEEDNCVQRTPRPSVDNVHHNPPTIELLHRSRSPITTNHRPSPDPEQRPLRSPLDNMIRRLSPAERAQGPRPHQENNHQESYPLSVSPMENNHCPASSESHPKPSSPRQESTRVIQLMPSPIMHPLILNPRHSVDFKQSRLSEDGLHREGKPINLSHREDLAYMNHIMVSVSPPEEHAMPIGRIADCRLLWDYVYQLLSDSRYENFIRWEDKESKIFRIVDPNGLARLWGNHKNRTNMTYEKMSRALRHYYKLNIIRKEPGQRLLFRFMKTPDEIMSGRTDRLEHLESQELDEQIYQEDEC
Summary of the method: as §1

Sequence | binding signal (ERF) | binding signal (ETV3L) | binding signal (ETS2) | binding signal (SPDEF) | binding signal (ETV7) | binding signal (ELF5) | binding signal (ETV3) | binding signal (ETV6)
CGAAAC | 1.24 fold enrichment (6-mer frequency, TF over GST control) | 1.22 fold enrichment (6-mer frequency, TF over GST control) | 1.16 fold enrichment (6-mer frequency, TF over GST control) | 1.22 fold enrichment (6-mer frequency, TF over GST control) | 1.22 fold enrichment (6-mer frequency, TF over GST control) | 1.12 fold enrichment (6-mer frequency, TF over GST control) | 1.08 fold enrichment (6-mer frequency, TF over GST control) | 1.16 fold enrichment (6-mer frequency, TF over GST control)
ATGGGC | 1.17 fold enrichment (6-mer frequency, TF over GST control) | 1.3 fold enrichment (6-mer frequency, TF over GST control) | 1.28 fold enrichment (6-mer frequency, TF over GST control) | 1.24 fold enrichment (6-mer frequency, TF over GST control) | 1.22 fold enrichment (6-mer frequency, TF over GST control) | 1.26 fold enrichment (6-mer frequency, TF over GST control) | 1.23 fold enrichment (6-mer frequency, TF over GST control) | 1.33 fold enrichment (6-mer frequency, TF over GST control)
CCGCGC | 1.23 fold enrichment (6-mer frequency, TF over GST control) | 1.08 fold enrichment (6-mer frequency, TF over GST control) | 1.21 fold enrichment (6-mer frequency, TF over GST control) | 1.17 fold enrichment (6-mer frequency, TF over GST control) | 1.06 fold enrichment (6-mer frequency, TF over GST control) | 1.18 fold enrichment (6-mer frequency, TF over GST control) | 1.19 fold enrichment (6-mer frequency, TF over GST control) | 1.15 fold enrichment (6-mer frequency, TF over GST control)
CTCGCG | 1.41 fold enrichment (6-mer frequency, TF over GST control) | 1.44 fold enrichment (6-mer frequency, TF over GST control) | 1.47 fold enrichment (6-mer frequency, TF over GST control) | 1.4 fold enrichment (6-mer frequency, TF over GST control) | 1.38 fold enrichment (6-mer frequency, TF over GST control) | 1.42 fold enrichment (6-mer frequency, TF over GST control) | 1.42 fold enrichment (6-mer frequency, TF over GST control) | 1.36 fold enrichment (6-mer frequency, TF over GST control)
ATACTA | 1.09 fold enrichment (6-mer frequency, TF over GST control) | 1.2 fold enrichment (6-mer frequency, TF over GST control) | 1.24 fold enrichment (6-mer frequency, TF over GST control) | 1.17 fold enrichment (6-mer frequency, TF over GST control) | 1.14 fold enrichment (6-mer frequency, TF over GST control) | 1.13 fold enrichment (6-mer frequency, TF over GST control) | 1.14 fold enrichment (6-mer frequency, TF over GST control) | 1.11 fold enrichment (6-mer frequency, TF over GST control)
CCGGCA | 1.28 fold enrichment (6-mer frequency, TF over GST control) | 1.47 fold enrichment (6-mer frequency, TF over GST control) | 1.43 fold enrichment (6-mer frequency, TF over GST control) | 1.67 fold enrichment (6-mer frequency, TF over GST control) | 1.27 fold enrichment (6-mer frequency, TF over GST control) | 1.51 fold enrichment (6-mer frequency, TF over GST control) | 1.45 fold enrichment (6-mer frequency, TF over GST control) | 1.61 fold enrichment (6-mer frequency, TF over GST control)
CTCGGC | 1.34 fold enrichment (6-mer frequency, TF over GST control) | 1.26 fold enrichment (6-mer frequency, TF over GST control) | 1.31 fold enrichment (6-mer frequency, TF over GST control) | 1.22 fold enrichment (6-mer frequency, TF over GST control) | 1.34 fold enrichment (6-mer frequency, TF over GST control) | 1.34 fold enrichment (6-mer frequency, TF over GST control) | 1.36 fold enrichment (6-mer frequency, TF over GST control) | 1.37 fold enrichment (6-mer frequency, TF over GST control)
GTTCAC | 1.29 fold enrichment (6-mer frequency, TF over GST control) | 1.25 fold enrichment (6-mer frequency, TF over GST control) | 1.28 fold enrichment (6-mer frequency, TF over GST control) | 1.23 fold enrichment (6-mer frequency, TF over GST control) | 1.29 fold enrichment (6-mer frequency, TF over GST control) | 1.13 fold enrichment (6-mer frequency, TF over GST control) | 1.19 fold enrichment (6-mer frequency, TF over GST control) | 1.2 fold enrichment (6-mer frequency, TF over GST control)
